The results in this text go back to PubChem BioAssay (EPA / NIEHS).

A word on the AC50: it is the midpoint of the concentration-response curve, whichever way the signal moves.

Structures are written as SMILES. Where “and” joins values, the source holds several entries; their conditions need not be identical. Identical values can stand only once. A structure can be active in one record and inactive in another. Calls of active or inactive are those of the source. Rule for the calls: active = hit-call score of the fitted dose curve at least 0.9, where 1 is the maximum; inactive = score below 0.9.

The assay in a line: ATG_BRE_CIS: Attagene CIS-FACTORIAL HepG2 Assay for human Bone Morphogenetic Protein (BMP) Response Element (BRE) (AID 2282933). The note with it: HepG2 BMP response element reporter, Attagene transcription factor profiling; actives raise or lower the signal. On the procedure: ATG_CIS is a cell-based, multiplexed-readout assay that uses HepG2, a human liver cell line, with measurements taken at 24 hours after chemical dosing in a 24-well plate.ATG_BRE_CIS is one of 52 assay component(s) measured or calculated from the ATG_CIS assay. It is designed to make measurements of mRNA induction, a form of inducible reporter, as detected with fluorescence intensity signals by Reverse transcription polymerase chain reaction (RT-PCR) and Capillary electrophoresis technology.Data from the assay component ATG_BRE_CIS was analyzed into 1 assay endpoint. This assay endpoint, ATG_BRE_CIS, was analyzed with bidirectional fitting relative to DMSO as the negative control and baseline of activity. Using a type of inducible reporter, measures of mRNA for gain or loss-of-signal activity can be used to understand the reporter gene at the transcription factor-level as they relate to the gene SMAD1. Furthermore, this assay endpoint can be referred to as a primary readout, because this assay has produced multiple assay endpoints where this one serves a reporter gene function. To generalize the intended target to other relatable targets, this assay endpoint is annotated to the dna binding intended target family, where the subfamily is Smad protein.
Human liver HepG2 cells are transiently transfected with multiple reporter transcription units (MRTUs) in 6-well plates using FuGene 6 reagent (Roche; 3 ml FuGene/1 mg DNA). The MRTU constructs are regulated by a cis-regulating element (promoter). […] A major difference between the CIS and TRANS system is that in CIS activities of endogenous TFs are measured, whereas the TRANS assay evaluates changes in activities of exogenous, chimeric NR-Gal4 proteins. […] At the end of 24 hour incubation, total RNA was isolated using TriZol reagent (Invitrogen). The isolated RNA is then reverse-transcribed using oligo(dT) primer and Mo-MLV reverse transcriptase (Invitrogen) with DNAse I (Ambion) treatment for 30 min. The one-tenth of the produced cDNA was amplified by PCR using Taq DNA polymerase (Invitrogen) and two reporter sequence-specific primers. The PCR products were fluorescently labeled by primer extension with 6-arboxyfluorescein (6-FAM) 5'-labeled reporter sequence-specific primer (2 min at 95 C, 20 s at 68 C and 10 min at 72 C) and these products were digested with 5U of HpaI (New England Biolabs) for 2h at 37 C. The fragments were purified using Qiaquick PCR columns (Qiagen), analyzed on an ABI 3130xL genetic analyzer (Applied Biosystems) with peak positions identified by using a set of X-rhodamine (ROX)-labeled MapMarker1000 molecular weight standards (BioVentures). The raw capillary electrophoresis data was processed using Attagraph software (Attagene).
Regarding `C=CC(=O)NCNC(=O)C=C`, the molecule was called inactive.

With `CC(C)(c1ccccc1)c1ccc(O)cc1`, the molecule was called inactive and the AC50 was 33.4 µM (active).

For `Oc1c(Cl)c(Cl)c(Cl)c(Cl)c1Cl`, the AC50 is 13.6 µM (active) and 18.2 µM (active) and 31.3 µM (active).

As for `Cc1cccc(C)c1N`, the outcome was inactive.

With `Nn1cnnc1`, the call was inactive.

For `O=S(=O)(O)C(F)(F)C(F)(F)C(F)(F)C(F)(F)C(F)(F)C(F)(F)F`, the molecule was classed as inactive.

Consider `CCNc1nc(NC(C)C)nc(SC)n1`, for which the outcome was inactive.

For the molecule `Cc1ccccc1CO[C@@H]1C[C@@]2(C(C)C)CC[C@]1(C)O2`, the call was inactive.

Take `Oc1ccc(C(c2ccc(O)cc2)(C(F)(F)F)C(F)(F)F)cc1`: the AC50 is 16 µM (active) and the result was inactive.

`CC(C)(O)C(=O)Nc1ccc([N+](=O)[O-])c(C(F)(F)F)c1`: the molecule was classed as inactive; the AC50 is 77 µM (active) and 121 µM (active).

Take `CCCCCCCCOC(=O)c1ccccc1C(=O)OCCCCCCCC`: the molecule was called inactive.

As to `Cc1ccccc1O`, the outcome was inactive.

Regarding `C[C@]12CCC(=O)C=C1CC[C@@H]1[C@@H]2CC[C@@]2(C)[C@H]1CC[C@]2(C)O`, the molecule was classed as inactive; the AC50 was 91.5 µM (active) and 64 µM (active).

For `O=C(NC(=O)c1cc(F)c(F)cc1Cl)Nc1cc(F)ccc1N1CCC(C(=O)O)CC1`, the molecule was called inactive.

In the case of `CCOP(=S)(OCC)SCSC(C)(C)C`, the result was inactive.

In the case of `O=C(N[C@H]1CN2CCC1CC2)c1cc2ccoc2cn1`, the outcome was inactive.

Turning to `C[C@]12CCC(=O)C=C1CC[C@@H]1[C@@H]2CC[C@]2(C)C(=O)CC[C@@H]12`, the result was inactive.

As to `O=C(O)C(F)(F)C(F)(F)C(F)(F)C(F)(F)C(F)(F)F`, the result was inactive.

Consider `CCCCCCCCCC[N+](C)(C)CCCCCCCCCC`, for which the outcome was inactive.

With `Cc1ccccc1[N+](=O)[O-]`, the molecule was classed as inactive.

For `OCC(O)CO`, the molecule was called inactive.

Turning to `O=NN(c1ccccc1)c1ccccc1`, the molecule was classed as inactive.

On to `CCC(=O)O[C@H]1CC[C@H]2[C@@H]3CCC4=CC(=O)CC[C@]4(C)[C@H]3CC[C@]12C`, for which the AC50 was 149 µM (active) and 100 µM (active) and 160 µM (active); the molecule was classed as inactive.

Turning to `CN(C)CCO`, the molecule was classed as inactive.

In the case of `Cc1ccc(O)c(C)c1`, the molecule was classed as inactive.

`Clc1ccc(Cl)cc1`: the result was inactive.

In the case of `C=CC(N)=O`, the molecule was called inactive.

Turning to `O=C(O)C(F)(F)C(F)(F)C(F)(F)C(F)(F)C(F)(F)C(F)(F)C(F)(F)C(F)(F)C(F)(F)F`, the outcome was inactive.

For `Cc1cc(-c2ccc(N)c(C)c2)ccc1N`, the molecule was classed as inactive.

As to `NS(=O)(=O)C(F)(F)C(F)(F)C(F)(F)C(F)(F)C(F)(F)C(F)(F)C(F)(F)C(F)(F)F`, the AC50 is 45.4 µM (active) and 248 µM (active) and 15.5 µM (active).

Take `c1cc2ccc3cccc4ccc(c1)c2c34`: the molecule was called inactive.

For `CCOC(=O)C(O)(c1ccc(Cl)cc1)c1ccc(Cl)cc1`, the molecule was classed as inactive.

Regarding `CCCCCCCCCc1ccc(O)cc1`, the AC50 was 55.7 µM (active) and the result was inactive.

For the molecule `O=C(NC(=O)c1c(F)cccc1F)Nc1cc(Cl)c(OC(F)(F)C(F)F)c(Cl)c1`, the result was inactive.
